# Experimental data from the supplement of paper PMC8728848.
# This excerpt belongs to a sample that is enriched for the strongest signals.
# B1: OVGAL11 (Ovis aries), AAF64320 (protein)
# chain: MDSLPNPYLQSVSLTVCYMVKIKANLLSAFGKNPELQVDFGTGTGQGGNIPFRFWYCDGMVVMNTFTDGSWQKEEKVLTDAFVPGQPFELQFLVLEKEYQVFVKNKPICQFAHRLPLQSVKMLDVRGDIVLTSVDTL
# Tests used:
# Assay in all cases: glycan array binding signal (z-score within array); higher = stronger binding
# Details in all cases: glycan notation: IUPAC condensed, linker removed
# [1] = target: Fuc(a1-2)Gal(b1-3)GalNAc(b1-3)Gal
# In short: (§1)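 Columns mapping to the same glycan were averaged after glycan names were converted to IUPAC-condensed notation. The data come from 3228 arrays in the Consortium for Functional Glycomics database, limited to those with an available protein sequence. Binding is reported as a within-array Z-score averaged across arrays of one protein sequence and across linkers.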
# [2] = target: Fuc(a1-2)Gal(b1-3)GalNAc(b1-4)[Neu5Ac(a2-3)]Gal(b1-4)Glc
# In short: as §1
# [3] = target: Fuc(a1-2)Gal(b1-3)GlcNAc
# In short: as §1
# [4] = target: Fuc(a1-2)Gal(b1-4)Glc
# In short: as §1
# [5] = target: Fuc(a1-2)[Gal(a1-3)]Gal(b1-4)GlcNAc
# In short: as §1
# [6] = target: Fuc(a1-2)[GalNAc(a1-3)]Gal(b1-4)Glc
# In short: as §1
# [7] = target: Fuc(a1-2)[GalNAc(a1-3)]Gal(b1-4)GlcNAc(b1-3)Gal(b1-4)GlcNAc(b1-3)Gal(b1-4)GlcNAc
# In short: as §1
# [8] = target: Fuc(a1-3)GlcNAc
# In short: as §1
# [9] = target: Fuc(a1-3)[Gal(b1-4)]GlcNAc(b1-3)GalNAc
# In short: as §1
# [10] = target: Gal(a1-3)Gal(b1-3)Glc
# In short: as §1
# [11] = target: Gal(a1-3)Gal(b1-3)GlcNAc(b1-2)Man(a1-3)[Gal(a1-3)Gal(b1-3)GlcNAc(b1-2)Man(a1-6)]Man(b1-4)GlcNAc(b1-4)GlcNAc
# In short: as §1
# [12] = target: Gal(a1-3)Gal(b1-3)GlcNAc(b1-6)GalNAc
# In short: as §1
# [13] = target: Gal(a1-4)Gal(b1-4)Glc
# In short: as §1
# [14] = target: Gal(b1-3)Gal(b1-4)GlcNAc
# In short: as §1
# [15] = target: Gal(b1-3)GalNAc(b1-4)[Neu5Ac(a2-3)]Gal(b1-4)Glc
# In short: as §1
# [16] = target: Gal(b1-3)GlcNAc(a1-6)Gal(b1-4)GlcNAc
# In short: as §1
# [17] = target: Gal(b1-3)GlcNAc(b1-2)Man
# In short: as §1
# [18] = target: Gal(b1-3)GlcNAc(b1-3)Gal(b1-4)GlcNAc(b1-6)[Gal(b1-3)GlcNAc(b1-3)]Gal(b1-4)Glc
# In short: as §1
# [19] = target: Gal(b1-3)[Fuc(a1-4)]GlcNAc(b1-3)Gal(b1-3)[Fuc(a1-4)]GlcNAc
# In short: as §1
# [20] = target: Gal(b1-4)GlcNAc(b1-2)Man(a1-3)[Gal(b1-4)GlcNAc(b1-2)Man(a1-6)][Gal(b1-4)GlcNAc(b1-4)]Man(b1-4)GlcNAc(b1-4)[Fuc(a1-6)]GlcNAc
# In short: as §1
# [21] = target: Gal(b1-4)GlcNAc(b1-2)Man(a1-3)[Man(a1-6)]Man(b1-4)GlcNAc(b1-4)GlcNAc
# In short: as §1
# [22] = target: Gal(b1-4)GlcNAc(b1-2)Man(a1-6)[GlcNAc(b1-2)Man(a1-3)]Man(b1-4)GlcNAc(b1-4)GlcNAc
# In short: as §1
# [23] = target: Gal(b1-4)GlcNAc(b1-2)[Gal(b1-4)GlcNAc(b1-6)]Man(a1-6)[GlcNAc(b1-4)][Gal(b1-4)GlcNAc(b1-2)Man(a1-3)]Man(b1-4)GlcNAc(b1-4)GlcNAc
# In short: as §1
# [24] = target: Gal(b1-4)GlcNAc(b1-3)[Gal(b1-4)GlcNAc(b1-6)]GalNAc
# In short: as §1
# [25] = target: Gal3S(b1-4)Glc
# In short: as §1
# [26] = target: Gal3S6S(b1-4)GlcNAc
# In short: as §1
# [27] = target: Gal3S6S(b1-4)GlcNAc6S
# In short: as §1
# [28] = target: Glc(a1-6)Glc(a1-6)Glc
# In short: as §1
# [29] = target: Glc(b1-6)Glc
# In short: as §1
# [30] = target: GlcNAc(a1-4)Gal(b1-3)GlcNAc
# In short: as §1
# [31] = target: GlcNAc(a1-4)Gal(b1-4)GlcNAc(b1-3)Gal(b1-4)GlcNAc
# In short: as §1
# [32] = target: GlcNAc(b1-3)Gal(b1-4)GlcNAc(b1-6)[GlcNAc(b1-3)]Gal(b1-4)GlcNAc
# In short: as §1
# [33] = target: GlcNAc(b1-3)[GlcNAc(b1-6)]GalNAc
# In short: as §1
# [34] = target: GlcNAc(b1-4)GlcNAc(b1-4)GlcNAc(b1-4)GlcNAc(b1-4)GlcNAc
# In short: as §1
# [35] = target: Man(a1-2)Man(a1-2)Man(a1-3)Man
# In short: as §1
# [36] = target: MurNAc(b1-4)GlcNAc
# In short: as §1
# [37] = target: Neu5Ac(a2-3)Gal(b1-3)GalNAc(b1-4)[Neu5Ac(a2-8)Neu5Ac(a2-3)]Gal(b1-4)Glc
# In short: as §1
# [38] = target: Neu5Ac(a2-3)Gal(b1-4)GlcNAc(b1-3)Gal(b1-4)GlcNAc(b1-3)[Neu5Ac(a2-3)Gal(b1-4)GlcNAc(b1-3)Gal(b1-4)GlcNAc(b1-6)]GalNAc
# In short: as §1
# [39] = target: Neu5Ac(a2-3)Gal(b1-4)GlcNAc(b1-3)[Neu5Ac(a2-3)Gal(b1-4)GlcNAc(b1-6)]GalNAc
# In short: as §1
# [40] = target: Neu5Ac(a2-3)Gal6S(b1-4)[Fuc(a1-3)]GlcNAc
# In short: as §1
# [41] = target: Neu5Ac(a2-6)Gal(b1-4)GlcNAc(b1-2)Man(a1-3)[Neu5Ac(a2-3)Gal(b1-4)GlcNAc(b1-2)Man(a1-6)]Man(b1-4)GlcNAc(b1-4)GlcNAc
# In short: as §1
# [42] = target: Neu5Ac(a2-6)Gal(b1-4)GlcNAc(b1-2)Man(a1-3)[Neu5Ac(a2-6)Gal(b1-4)GlcNAc(b1-2)Man(a1-6)]Man(b1-4)GlcNAc(b1-4)GlcNAc
# In short: as §1
# [43] = target: Neu5Ac(a2-6)Gal(b1-4)GlcNAc(b1-3)Gal(b1-4)GlcNAc(b1-3)GalNAc
# In short: as §1
# [44] = target: Neu5Ac(a2-6)Gal(b1-4)GlcNAc(b1-3)GalNAc
# In short: as §1
# [45] = target: Neu5Ac(a2-8)Neu5Ac(a2-3)Gal(b1-3)GalNAc(b1-4)[Neu5Ac(a2-3)]Gal(b1-4)Glc
# In short: as §1
# [46] = target: Neu5Ac(a2-8)Neu5Ac(a2-3)[Gal(b1-3)GalNAc(b1-4)]Gal(b1-4)Glc
# In short: as §1
# [47] = target: Neu5Ac(a2-8)Neu5Ac(a2-8)Neu5Ac(a2-3)[Gal(b1-3)GalNAc(b1-4)]Gal(b1-4)Glc
# In short: as §1
# [48] = target: Neu5Ac(a2-8)Neu5Gc(a2-3)Gal(b1-4)GlcNAc
# In short: as §1
# [49] = target: Neu5Gc(a2-3)Gal(b1-4)Glc
# In short: as §1
# [50] = target: Neu5Gc(a2-3)Gal(b1-4)[Fuc(a1-4)]GlcNAc
# In short: as §1
binder,measurement,setting,value
B1,glycan array binding signal (z-score),[1],1.72
same,glycan array binding signal (z-score),[2],6.31
same,glycan array binding signal (z-score),[3],-0.096
same,glycan array binding signal (z-score),[4],-0.057
same,glycan array binding signal (z-score),[5],0.2
same,glycan array binding signal (z-score),[6],0.204
same,glycan array binding signal (z-score),[7],-0.076
same,glycan array binding signal (z-score),[8],4.51
same,glycan array binding signal (z-score),[9],-0.106
same,glycan array binding signal (z-score),[10],-0.398
same,glycan array binding signal (z-score),[11],-0.081
same,glycan array binding signal (z-score),[12],-0.082
same,glycan array binding signal (z-score),[13],-0.104
same,glycan array binding signal (z-score),[14],-0.063
same,glycan array binding signal (z-score),[15],1.62
same,glycan array binding signal (z-score),[16],-0.11
same,glycan array binding signal (z-score),[17],-0.023
same,glycan array binding signal (z-score),[18],-0.113
same,glycan array binding signal (z-score),[19],-0.101
same,glycan array binding signal (z-score),[20],-0.011
same,glycan array binding signal (z-score),[21],-0.086
same,glycan array binding signal (z-score),[22],-0.094
same,glycan array binding signal (z-score),[23],-0.095
same,glycan array binding signal (z-score),[24],0.686
same,glycan array binding signal (z-score),[25],0.199
same,glycan array binding signal (z-score),[26],-0.175
same,glycan array binding signal (z-score),[27],0.724
same,glycan array binding signal (z-score),[28],-0.089
same,glycan array binding signal (z-score),[29],0.568
same,glycan array binding signal (z-score),[30],-0.114
same,glycan array binding signal (z-score),[31],-0.089
same,glycan array binding signal (z-score),[32],-0.102
same,glycan array binding signal (z-score),[33],-0.084
same,glycan array binding signal (z-score),[34],-0.316
same,glycan array binding signal (z-score),[35],4.38
same,glycan array binding signal (z-score),[36],-0.098
same,glycan array binding signal (z-score),[37],-0.069
same,glycan array binding signal (z-score),[38],-0.068
same,glycan array binding signal (z-score),[39],-0.097
same,glycan array binding signal (z-score),[40],-0.219
same,glycan array binding signal (z-score),[41],-0.08
same,glycan array binding signal (z-score),[42],-0.138
same,glycan array binding signal (z-score),[43],-0.065
same,glycan array binding signal (z-score),[44],-0.082
same,glycan array binding signal (z-score),[45],1.75
same,glycan array binding signal (z-score),[46],13.5
same,glycan array binding signal (z-score),[47],-0.044
same,glycan array binding signal (z-score),[48],0.807
same,glycan array binding signal (z-score),[49],-0.214
same,glycan array binding signal (z-score),[50],0.714
